Inconclusive results are not listed. The source made the active and inactive calls. Unless noted, calls follow the shape of the dose curve; as a rule, active = well fitted curve in the direction sought with a large enough effect; inconclusive = small, poorly fitted or top-dose-only effect, or another doubt; inactive = no such curve, though single readings can be large; an effect the other way counts as inactive or inconclusive.
Columns and labels:
[1] = qHTS for Inhibitors of Plasmodium falciparum (DD2) proliferation (AID 504314);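 also: parasite DNA measured by SYBR Green fluorescence after red cell lysis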
Summary of the method: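 Erythrocytes infected with P. falciparum (0.3% parasitemia, 2.5% hematocrit final) were incubated with compounds for 72 h at 37C, 5% CO2. Parasite DNA was detected by SYBR Green I fluorescence after saponin/Triton lysis, normalized to artemisinin (0.29 uM) and DMSO controls.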

[2] = qHTS for Inhibitors of Plasmodium falciparum (GB4) proliferation (AID 504315); also: nearly all actives have a fitted effect of over 50% in size
Summary of the method: (§1)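 Erythrocytes infected with P. falciparum line (0.3% parasitemia, 2.5% hematocrit final) incubated with compounds 72 h at 37 °C, 5% CO2; SYBR Green lysis buffer added, fluorescence read next day. Normalized to 0.29 uM artemisinin and DMSO.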

[3] = qHTS for Inhibitors of Plasmodium falciparum (7G8) proliferation (AID 504316); also: series mostly up to about 6.7 µM; nearly all actives have a fitted effect of over 65% in size
Summary of the method: as §1

[4] = qHTS for Inhibitors of Plasmodium falciparum (HB3) proliferation (AID 504318); also: nearly all actives have a fitted effect of over 60% in size
Summary of the method: as §1

[5] = qHTS for Inhibitors of Plasmodium falciparum (CP250) proliferation (AID 504320)
Summary of the method: as §1

[6] = target: Atrial natriuretic peptide receptor 1 (Homo sapiens) (UniProt P16066); experiment: Natriuretic polypeptide receptor (hNpr1) antagonism - Pilot CMLD screen (AID 1347052; calls by dose curve;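 also: HEK293 cells with hNpr1 stimulated by hNppA peptide at 0.1 nM; cGMP level read as GloSensor luciferase luminescence after agonist stimulation; series mostly up to about 9.2 µM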)

Measured: Potency

Sequence of Atrial natriuretic peptide receptor 1 (Homo sapiens) (P16066 whole entry, looked up): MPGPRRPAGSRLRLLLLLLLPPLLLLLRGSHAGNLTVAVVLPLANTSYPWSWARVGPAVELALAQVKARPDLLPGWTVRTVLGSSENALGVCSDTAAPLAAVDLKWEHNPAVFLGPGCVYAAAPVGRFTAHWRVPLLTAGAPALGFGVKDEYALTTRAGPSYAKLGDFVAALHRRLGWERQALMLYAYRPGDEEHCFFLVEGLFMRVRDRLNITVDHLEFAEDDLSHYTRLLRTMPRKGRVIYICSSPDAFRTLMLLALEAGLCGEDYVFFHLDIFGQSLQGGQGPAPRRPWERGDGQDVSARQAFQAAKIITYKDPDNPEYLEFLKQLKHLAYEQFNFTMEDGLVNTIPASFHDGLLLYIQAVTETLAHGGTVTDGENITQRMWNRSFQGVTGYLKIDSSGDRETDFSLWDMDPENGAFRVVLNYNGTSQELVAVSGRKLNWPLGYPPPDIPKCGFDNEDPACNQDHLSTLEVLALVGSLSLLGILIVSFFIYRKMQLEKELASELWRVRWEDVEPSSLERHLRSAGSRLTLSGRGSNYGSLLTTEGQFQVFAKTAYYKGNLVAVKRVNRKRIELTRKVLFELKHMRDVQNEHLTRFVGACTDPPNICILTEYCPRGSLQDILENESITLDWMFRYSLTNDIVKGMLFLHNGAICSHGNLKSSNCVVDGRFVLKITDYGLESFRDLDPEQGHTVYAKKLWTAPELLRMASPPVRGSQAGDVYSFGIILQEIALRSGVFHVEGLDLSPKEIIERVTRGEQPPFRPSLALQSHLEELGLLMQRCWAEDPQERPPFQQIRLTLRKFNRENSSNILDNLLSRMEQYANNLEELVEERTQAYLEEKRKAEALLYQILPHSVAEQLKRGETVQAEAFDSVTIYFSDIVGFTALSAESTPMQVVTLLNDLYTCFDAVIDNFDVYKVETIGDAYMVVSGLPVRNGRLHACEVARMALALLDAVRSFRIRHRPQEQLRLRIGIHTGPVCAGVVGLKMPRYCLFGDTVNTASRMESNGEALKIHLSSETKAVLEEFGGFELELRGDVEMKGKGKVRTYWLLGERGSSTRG

C[C@@H](ON=C1[C@H]2CCn3c(=O)n(-c4ccccc4)c(=O)n3[C@@H]2[C@H](O)[C@@H]2O[C@H]12)c1cn([C@@H]2COC[C@@H]2O)nn1
inactive: all assays above

COCC=CC1=CC2=CC(=O)C(C)(OC(=O)c3cnc4ccccc4n3)C(=O)C2=CN1Cc1ccccc1 (stereo unspecified)
inactive: all assays above

CC#CCN1c2ccccc2[C@]23CCC(=O)N(Cc4cccc(C(F)(F)F)c4)C2=NC(C(=O)OC)=C(C(=O)OC)[C@H]13
inactive: all assays above

CCN1C(=O)NC(CCc2ccccc2)C(C(=O)OC)=C1C (stereo unspecified)
inactive: all assays above

CC12C=C(C=CCCc3ccco3)C(C)(C1)C(CCc1ccco1)CC2=O (stereo unspecified)
inactive: all assays above

CC1(C)O[C@H]2OC([C@H](O)CON3C(=O)c4ccccc4C3=O)[C@H](O)[C@@H]2O1 (stereo partly specified)
inactive: all assays above

CCCNC(=O)OC[C@H]1O[C@H](CCON=CC[C@@H]2C=C[C@H](OC(C)=O)[C@@H](COC(C)=O)O2)C=C[C@H]1Oc1ccc(OC)cc1
inactive: all assays above

CCCCc1nc2c(c3c1C[C@H](C)OC3)CN(C(=O)Cc1cccs1)CC2
inactive: all assays above

c1ccc(-c2nc(-c3ccccc3)c(NC3CCCCC3)o2)cc1
inactive: all assays above

COc1cccc(CC(=O)N2CCc3nc(COc4ccccc4)c4c(c3C2)CO[C@@H](C)C4)c1
inactive: all assays above

COC(=O)C1=C(C(=O)OC)[C@@H]2N(C)c3ccccc3[C@@]23CCC(=O)N(Cc2ccco2)C3=N1
inactive: all assays above

CC(CCC(=O)OC[C@H]1O[C@H](C#Cc2ccccc2)C=C[C@H]1Oc1ccc(C)cc1)=NOC[C@@H](O)[C@H]1O[C@@H]2OC(C)(C)O[C@H]2[C@@H]1O
inactive: all assays above

C#CCCOC(=O)N1C2=NC(C(=O)OC)=C(C(=O)OC)[C@@H]3N(C)c4ccccc4[C@]23C[C@H]1C(=O)OC
inactive: all assays above

Cc1cc(F)ccc1O[C@H]1C=C[C@@H](c2ccc3c(c2)OCO3)O[C@H]1CO
inactive: all assays above

CCCC[C@]12Cc3cc(C#N)ccc3[C@H](O1)c1c(c3cc(F)ccc3oc1=O)O2
inactive: all assays above

CC(=O)OC[C@H]1O[C@H](CC=NOC[C@@H](C)[C@H](OCc2ccccc2)C(C)C)C=C[C@@H]1OC(C)=O
inactive: all assays above

O=S(=O)(CCc1ccccc1)c1ccccc1
inactive: all assays above

COC(=O)CC=C[C@@H](C)[C@H](OC)c1cc(OC)ccc1Br
inactive: all assays above

CC(C)CON=C1C[C@@H](O)[C@@H](O)[C@@H]2[C@H]3C(=O)N(C4CCCCC4)C(=O)[C@@H]3CC[C@@H]12
inactive: all assays above

CC1=CC[C@@H](C)O[C@@]2(C1)C(=O)N(Cc1ccc(Br)cc1)c1ccccc12
inactive: all assays above

C#CCN1C(=O)[C@]2(OCCC=C[C@H]2C)c2ccccc21
inactive: all assays above

CCN1C(=O)[C@@H]2[C@H]3[C@H](O)[C@H](O)CC(=NOC[C@@H](C)[C@H](OCc4ccccc4)C(C)C)[C@@H]3CC[C@H]2C1=O
inactive: all assays above

O=C1CCC=C1C(O)c1ccc2c(c1)OCO2 (stereo unspecified)
inactive: all assays above

COC(=O)C1=C[C@]2(c3ccccc3C[C@H](OC)[C@@H]2C)[C@H]2C=C[C@H]1C2
inactive: all assays above

C[C@@H]1CC2CCC[C@@H]2[C@]2(O1)C(=O)Nc1cccc(Br)c12 (stereo partly specified)
inactive: all assays above

COC(=O)CC=C[C@@H](C)[C@@H](C=NOC[C@@H](O)COCc1ccco1)OC
inactive: all assays above

COC(=O)[C@@H]1CC[C@H](C)[C@@H](c2ccc(C)cc2)N1C(=O)c1ccc(C=NO[C@H](C)c2cn([C@@H]3COC[C@@H]3O)nn2)cc1
inactive: all assays above

COc1ccc(-c2nc(-c3ccccc3)oc2NC(C)c2ccccc2)cc1 (stereo unspecified)
inactive: all assays above

C[C@@H]1C=CCCO[C@]12C(=O)N(Cc1ccc(F)cc1)c1cccc(Br)c12
inactive: all assays above

COC(=O)C1=C(C(=O)OC)[C@@H]2N(Cc3ccccc3)c3ccccc3[C@@]23C[C@@H](C(=O)OC)N(C(=O)c2cc(C)oc2C)C3=N1
inactive: all assays above

CC1(OC(=O)C2CCCC2)C(=O)C=C2C=C(c3ccsc3)N(CCc3ccccn3)C=C2C1=O (stereo unspecified)
inactive: all assays above

COc1cc(C(NC(=O)C(F)(F)F)c2cc3ccccc3o2)cc(OC)c1OC (stereo unspecified)
inactive: all assays above

COC(=O)N[C@H](CC(C)=O)c1cccc(C(F)(F)F)c1
inactive: all assays above

C[C@H]1C(C(=O)N2CCCC2)=Cc2[nH]c(=O)[nH]c2C=C1c1ccccc1
inactive: all assays above

COC(=O)C1=C(C)[C@@H](O)[C@@H](C)[C@](C)(c2cc(OC)c(C)c(OC)c2COc2ccccc2)O1
inactive: all assays above

COC(=O)N[C@@H](CCc1ccccc1)[C@]1(C(C)=O)CCCC1=O
inactive: all assays above
